# Laboratory results published in PubChem BioAssay (NCI).
# About 83,000 compounds went through this panel and 20% of them were active in at least one assay; those are over-represented in the sample as a whole.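 The endpoint reported here, percent growth, reads 100 for growth as untreated, 0 for no net growth and -100 for all cells dead.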 Unmarked numbers belong to inactive results. Activity calls are given as the source filed them. How the source made its calls: active means growth percent below 10; inactive means the rest.
# Legend:
# Assay in all cases: NCI-60 one-dose screen, 48 h (100 = growth as untreated, 0 = no growth, -100 = all killed)
# Settings in all cases: 10 µM unless noted
# [1] = test system: T-47D breast
# [2] = test system: BT-549 breast
# [3] = test system: MDA-MB-435 melanoma
# [4] = test system: SW-620 colon
# [5] = test system: MCF7 breast
# [6] = test system: HCT-116 colon
# [7] = test system: HCC-2998 colon
# [8] = test system: KM12 colon
SMILES,growth [1],growth [2],growth [3],growth [4],growth [5],growth [6],growth [7],growth [8]
CCCSc1nc(N)nc2nc[nH]c12,97.6%,156%,117%,113%,104%,95.3%,115%,114%
CC(=O)OC[C@]12CC[C@@H](C(=O)CBr)[C@@H]1[C@H]1CC[C@@H]3[C@@]4(C)CCCNC(C)(C)[C@@H]4CC[C@@]3(C)[C@]1(C)CC2,-69.9% [100 µM] (active),-62% [100 µM] (active),-87.9% [100 µM] (active),-58% [100 µM] (active),-54.3% [100 µM] (active),-71.2% [100 µM] (active),-83.3% [100 µM] (active),-78.2% [100 µM] (active)
CC(=O)Nc1ccc(C=Nc2ccc3ccccc3c2)cc1,108%,102%,112%,106%,92.3%,101%,92.1%,108%
C=C(C)[C@@H]1CC[C@]2(C)[C@H](CC=C3[C@@H]4[C@@H](C)[C@H](C)CC[C@]4(C(N)=O)CC[C@]32C)[C@@]1(C)CCC#N,5.58% [100 µM] (active),-25.4% [100 µM] (active),1.04% [100 µM] (active),7.86% [100 µM] (active),2.14% [100 µM] (active),-43.8% [100 µM] (active),-22.4% [100 µM] (active),-46.4% [100 µM] (active)
CCN(CC)c1ccc2cc(C(Nc3ccc(Br)c(C(F)(F)F)c3)c3nnnn3C(C)(C)C)c(=O)oc2c1 (stereo not drawn),64.2%,97.3%,99.4%,98.7%,73.8%,93.5%,106%,102%
O=C(Nc1cccc2cccnc12)c1cc(C(=O)c2ccc(Cl)cc2)n2ccc(-c3ccncc3)cc12,95.7%,93.9%,97.6%,90.6%,98.3%,101%,113%,108%
